# According to the supplement of paper PMC7726561:
# Molecular target: HLA-C*04:01
# Test: thermal melting temperature (Tm) of peptide-HLA complex; higher = more thermostable pHLA complex
# Settings: C1R-A*02:01
# Method in brief: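 Triplicate lysates of C1R-A*02:01 or C1R-B*07:02 cells were held at 37–73 °C for 10 min, chilled on ice, then captured overnight at 4 °C on W6/32–protein A sepharose. The acid-eluted peptides, spiked with iRT peptides, were measured by DIA-MS as iRT-normalised, outlier-corrected peak areas expressed as median fold-change against 37 °C. Tm denotes the midpoint of the transition in a least-squares logistic sigmoid fit, where each fit had to reach R^2 > 0.85.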
row,Sequence,thermal melting temperature [°C]
1,MLDPLEVHL,47.2
2,VADPYVVIM,53.4
3,IWEPLAVKL,47.3
4,NYDEALRLL,54
5,VWDVIGRSL,53.5
6,VYDIAAKF,56.9
7,VYDLLKTNL,59
8,VFHVQQTEM,53.8
9,HFDDFVTNL,58.7
10,AFDVHLNAF,55.5
11,FTDEESRVF,48.1
12,NYDFGPIHM,54.2
13,AYDDKIYYF,56.1
14,QLDPLVVEL,50
15,IFDSKVTEI,55.4
16,SYDHVELTF,51.3
17,ILDPHVVLL,54.8
18,SFDVSQKF,49
19,KADGVPVYL,56.5
20,FYPPDPAQL,49.5
21,SFDSTVRL,52.9
22,RFDSDVGEF,54.9
23,TFDASRTTF,53.4
24,FNDTFVHV,49.3

# Same assay, conditions: C1R-B*07:02
row,Sequence,thermal melting temperature [°C]
1,MLDPLEVHL,52.5
2,VADPYVVIM,54.6
3,IWEPLAVKL,47.2
4,NYDEALRLL,53
5,VWDVIGRSL,51.9
6,VYDIAAKF,57.6
7,VYDLLKTNL,58.3
8,VFHVQQTEM,54.5
9,HFDDFVTNL,58
10,AFDVHLNAF,55.9
11,FTDEESRVF,46.7
12,NYDFGPIHM,55.8
13,AYDDKIYYF,55.7
14,QLDPLVVEL,46.9
15,IFDSKVTEI,54.8
16,SYDHVELTF,51.9
17,ILDPHVVLL,57.6
18,SFDVSQKF,49.7
19,KADGVPVYL,57.1
20,FYPPDPAQL,51.5
21,SFDSTVRL,54.6
22,RFDSDVGEF,54.5
23,TFDASRTTF,53.5
24,FNDTFVHV,48.5
